The list is not random: actives were taken first. Their share in the collection is about 21%.
Pf growth 48h: inhibits P. falciparum growth in the first generation, 48 h; P. falciparum luciferase growth in erythrocytes, 48 h; Potency, µM (highest dose often 28.7 µM), inactives show at the top dose activity change, negative = inhibition, hits mostly inhibitors; 310,000 compounds, 5.9% hits; further: potency means the concentration at half of the fitted maximal effect; on the % scale 0 is the no-effect control and ±100 the full control effect
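Luciferase-expressing parasites in RBCs, 2% Hct / 0.1% parasitemia final; RPMI 1640 + 0.5% Albumax; 37 C, 5% CO2, one generation; luminescence read-out, lower signal = inhibition.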
Pf growth 96h: P. falciparum growth inhibition at 96 hours | P. falciparum luciferase reporter growth, 96 h | Potency, µM (titrated, usually from 28.7 µM), inactives show at the top dose activity change, negative = inhibition, actives largely listed as inhibitors | 320,000 compounds, 6.9% hits; further: potency means the concentration at half of the fitted maximal effect; on the % scale 0 is the no-effect control and ±100 the full control effect
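Infected RBCs, 2% Hct / 0.05% parasitemia final; luciferase-reporter P. falciparum; cpd 96 h, 37 C, 5% CO2; luciferase detection reagent; luminescence.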
NS1 function inh: influenza NS1 inhibition; AID 2326; Potency, µM (series often up to 46.1 µM), without a hit: at the highest dose activity, positive = more growth; 270,000 compounds, 0.4% hits; calls by dose curve; further: potency means the concentration at half of the fitted maximal effect; actives are rising curves; nearly all actives have a fitted effect of over 50% in size
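Read-out: OD600 growth recovery of NS1-expressing budding yeast. Cells grown overnight at 30C in -URA glucose medium, washed, resuspended and diluted 1:100 in 2% galactose assay medium, pH 6.0. Same strain lacking NS1 served as positive control.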
Shiga toxin inh: blocks Shiga toxin action in Vero cells | Vero cells, Shiga toxin protein synthesis inhibition reporter | inhibition, % at 38.7 µM | 290,000 compounds, 9.2% hits; in the data active means inhibition mostly above about 28%, no sharp cut-off; inactive means mostly below about 43%; further: 0% is about no effect
Cycloheximide cs: counter-screen hit for Shiga toxin inhibitors, cycloheximide; cell reporter, cycloheximide protein synthesis inhibition counterscreen; max response, %; 300,000 compounds, 12% hits; AID 2314; in the data active means max response mostly above about 13%, no sharp cut-off; inactive means mostly below about 14%; further: read at 38.3 µM for the half of the compounds with a filed dose; 0% is about no effect
Active calls of the source: *; ? = inconclusive; · = no result given; [ ] = dose if it differs, or a comment. Unless noted, the call rests on the fitted dose curve; in most records, active means well fitted inhibition curve with a large enough effect; inconclusive means small, poorly fitted or top-dose-only effect, or another doubt; inactive means no such curve, though single readings can be large or run the other way.

SMILES	Pf growth 48h	Pf growth 96h	NS1 function inh	Shiga toxin inh	Cycloheximide cs
COc1ccc(S(=O)(=O)N(CC(=O)NN=C2CCN(C)CC2)c2cc(Cl)ccc2OC)cc1OC	-19%	146%	27%	-3	-7
Cc1cccc(C)c1NC(=O)c1cccc(COc2cc(Cl)ccc2Cl)c1	?	?	-1%	62*	29*
Cc1ccc(/C=C/c2nc3ccccc3c(=O)n2CCc2ccccc2)cc1	-19%	?	-5%	23	9
Cc1c(CN(C)C(=O)c2sc3cc(Cl)ccc3c2Cl)cnn1C	?	46%	-144%	-15	-1
COc1cc(/C=C/[N+](=O)[O-])ccc1O	?	?	-55%	-27	-8
CCOC(=O)/C(C#N)=C/C1=C(N2CCCC2)CC(C)(CC)OC1 (centres undefined)	·	-28%	-3%	-12	-4
COc1cc(/C=N/Nc2ccnc(=O)[nH]2)ccc1O	-27%[0.00184 µM]	?	4%	67	32*
CSCCCNC(=S)N1CCc2ccccc2C1	?	71%	·	74	29*
COc1cccc(C=Nc2cccc3c(=O)[nH][nH]c(=O)c23)c1O	2%	?	·	60*	24*
O=C(c1ccc(S(=O)(=O)N2CCCCC2)cc1)N1CCCc2ccccc21	?	13µM*	-50%	-6	-2
O=C(NN=C1CCCC1)c1n[nH]c2c1CCC2	0%	?	-1%	27	24*
Cc1cc(C)c(S(C)(=O)=O)c(N(C)N)n1	237%	18%	·	-1	6
CCOC(=O)c1c(C)[nH]c(C(=O)CSc2nnc(-c3cccs3)n2Cc2ccccc2)c1C	?	?	14%	-11	2
CCCCNc1cc(Cl)nc(N)n1	41%	39%	-3%	-2	-1
COC(=O)C1=C(C)N(Cc2ccccc2)C(=NCc2cccc(Cl)c2)N[C@H]1c1ccccc1	4%	?	0%	-3	-3
Cc1ccc(NC2CCCN(C(=O)CCN3CCCCO3)C2)cc1C (centres undefined)	3%	5%	2%	10	-3
CC1(NC(=O)c2cc(S(=O)(=O)N3CCCCC3)ccc2Cl)CCS(=O)(=O)C1 (centres undefined)	·	35%	5%	-6	4
Cc1ccc(Nc2cc(C)nc(NCc3ccccc3)n2)cc1	0.66µM*	44%	-29%	-5	-1
COc1ccc(-c2c(C)c3ccc(O)cc3oc2=O)cc1OC	16%	15%	1%	8	1
CCCS(=O)(=O)N1CCN=C1SCc1ccc(F)cc1	-15%	-14%	-5%	4	2
COc1ccc(/C(C)=N/NC(=O)c2ccccc2N)cc1	?	3.7µM*	·	78*	34*
O=C(Cn1cc([N+](=O)[O-])cn1)N1CCc2ccccc2C1	-39%[5.75 µM]	?	4%	-10	-3
O=C(N/N=C\c1c(O)ccc2ccccc12)c1ccc(O)cc1	?	65%	6%	12	2
Cc1ccc(S(=O)(=O)NC(C)C(c2cccs2)N2CCN(C)CC2)cc1 (centres undefined)	-21%	10µM*	-1%	-5	-4
CCCN1CCN(C(=O)Nc2ccc(C(=O)OCC)cc2)CC1	·	-29%	2%	30	12*
SMILES	Pf growth 48h	Pf growth 96h	NS1 function inh	Shiga toxin inh	Cycloheximide cs
CCCCSc1nnc(-c2ccccc2)c2ccccc12	19%	?	-16%	1	6
Cc1ccc2[nH]c(C)c(CCNC(=O)C3CCCCC3C(=O)OCC(F)(F)F)c2c1 (centres undefined)	?	?	12%	13	-2
CCC(CC)COC(=O)C(C#N)c1nc2ccccc2nc1N1CCN(CC)CC1 (centres undefined)	10µM*	46%	-5%	-30	1
Cc1cccc(-c2cc3nc(C)cc(C)n3n2)c1	124%	0%	-7%	75*	49*
NC(=O)C1CCN(CCC(=O)Nc2ccc(F)c(F)c2)CC1	7%	?	-4%	-1	-2
O=C/C(=C\Nc1ccc(S(=O)(=O)CCO)cc1)c1nc2cc(Cl)ccc2o1	-6%	3%	·	2	0
COc1ccc(OC)c(C(=O)N2CCC(C(=O)c3ccc(F)cc3)CC2)c1	-16%	9.3µM*	-2%	-6	-3
Cc1ccc(S(=O)(=O)/N=C(\N)Nc2nc(C)c3ccccc3n2)cc1	1%	51%	13%	16	21*
Cc1cccn2c(=O)c(C(=O)NC3CC(C)CC(C)(C)C3)c(O)nc12 (centres undefined)	3.7µM*	?	·	·	·
CCN1C(=O)/C(=C/c2nc3ccccc3c(=O)n2-c2ccc(C)cc2)c2ccccc21	?	?	8%	10	16
CC(=O)c1cccc(N(C(=O)CS(=O)CC(=O)Nc2ccc(F)cc2)C(C(=O)NC2CCCCC2)c2ccc(C)o2)c1 (centres undefined)	?	4.1µM*	-3%	-11	-1
